The record followed here is the OligoGym collection.
Note: reference of the scale not given here.

The target of the first assay is FAM117A. As to the kind of experiment: pooled miR-30 sensor sort-seq; sequence = guide strand. The conditions noted are these: shRNA.
In turn, AAATAGAGTCTCTACATCGATA showed a sensor-assay potency score (higher = more potent) of -1.34.

TTAACATTCTTCAATTTTGTGT: the sensor-assay potency score (higher = more potent) is -0.138.

TTGTCATTGGTGCAGCAGGTGA: the sensor-assay potency score (higher = more potent) is -1.77.

Regarding TGTAGCTATGATTAGGTCGAGG, the sensor-assay potency score (higher = more potent) was -1.12.

AACTCGAACATTAACATTCTTC: the sensor-assay potency score (higher = more potent) was -0.482.

For TTGAAATGGACTTTGTTCTTGT, the sensor-assay potency score (higher = more potent) was found to be 1.01.

In turn, TCACCTTCTAGCTCTTGCCAGG yielded a sensor-assay potency score (higher = more potent) of -1.11.

TTCTTCAAACACACGCACTTTC came in with a sensor-assay potency score (higher = more potent) of -0.795.

Consider TTTTCTAATCCATCCAGCCCTG, for which the sensor-assay potency score (higher = more potent) is -0.672.

Turning to TATACAAACTTCAAACAGCTGC, the sensor-assay potency score (higher = more potent) is -0.329.

Consider TACACACTGACTTTTCTGGGGC, for which the sensor-assay potency score (higher = more potent) came out at 0.0109.

In a further assay the target is FAM127A. Described as above. The note with it: shRNA.
Regarding ATTGAGGAGGGGGCTCTCCTTC, the sensor-assay potency score (higher = more potent) was -1.52.

TGTAGGAGCCCGTCTGCACGAT had a sensor-assay potency score (higher = more potent) of -1.04.

In turn, TCGCCGTCAAACGTCTCGGGAA yielded a sensor-assay potency score (higher = more potent) of -1.08.

With TATCGCCGTCAAACGTCTCGGG, the sensor-assay potency score (higher = more potent) is -0.476.

As for ATCGCCGTCAAACGTCTCGGGA, the sensor-assay potency score (higher = more potent) was -1.14.

With ATCTCGGCCAGAAAGCCCCGGT, the sensor-assay potency score (higher = more potent) was -0.915.

Regarding TCGCTGGAGAACGTGTTCTCGT, the sensor-assay potency score (higher = more potent) is -1.32.

The sequence TTCATCTCGGCCAGAAAGCCCC displayed a sensor-assay potency score (higher = more potent) of -0.891.

In turn, AAAGACTCGCTTCATCTCGGCC showed a sensor-assay potency score (higher = more potent) of -1.07.

TCGGTATCGCCGTCAAACGTCT: the sensor-assay potency score (higher = more potent) was -1.19.

Sequence TCGGTCGGTATCGCCGTCAAAC registered a sensor-assay potency score (higher = more potent) of -1.87.

The next assay concerns the target FAM134A. The assay is described as above. The conditions noted are these: shRNA.
TGAATCTGGAAGGTGAGCCAGC: the sensor-assay potency score (higher = more potent) was -0.0919.

Sequence TACACAGACTACAGTGACCTAA showed a sensor-assay potency score (higher = more potent) of -0.201.

TTTCTTCACATCCACCACTGGG gave a sensor-assay potency score (higher = more potent) of -0.774.

AACAGCAACACTCCTAGCCAGG yielded a sensor-assay potency score (higher = more potent) of -1.64.

Turning to TACCAGAGAATGGATGTCGGGC, the sensor-assay potency score (higher = more potent) is -0.337.

Regarding TATTTTTCAAGTCAACACCTGC, the sensor-assay potency score (higher = more potent) was -0.352.

Turning to TTCTTGGTCTGACTGTACCAGA, the sensor-assay potency score (higher = more potent) is -0.779.

On to AAGAGTGTAACTACTGGCCTGA, for which the sensor-assay potency score (higher = more potent) worked out at 0.464.

TTCAAGTCAACACCTGCACAGA: the sensor-assay potency score (higher = more potent) was -0.356.

As for TTCTTCACATCCACCACTGGGG, the sensor-assay potency score (higher = more potent) is -0.152.

Consider TAAGAGTGTAACTACTGGCCTG, for which the sensor-assay potency score (higher = more potent) is -0.0872.

TTGGCTTCTGCCTTCATGCTGT came in with a sensor-assay potency score (higher = more potent) of 0.471.

The target of another assay is FAM151A. The assay is described as above. The conditions noted are these: shRNA.
As for TTCTACATTGACGTCAGCCTCC, the sensor-assay potency score (higher = more potent) is -0.0868.

In turn, TAGACTTGGTGGACAGCAGTGT came in with a sensor-assay potency score (higher = more potent) of 0.813.

Regarding TTTGCCTTCCTCTGTCAGCTGC, the sensor-assay potency score (higher = more potent) stood at 0.237.

TAGCATATCTGTGAGCAGCTGT: the sensor-assay potency score (higher = more potent) was determined as 0.652.

In turn, TAGCCTGTAGTAGACTCGGGTC gave a sensor-assay potency score (higher = more potent) of -0.281.

Consider TGTCATAGTAGACTTGGTGGAC, for which the sensor-assay potency score (higher = more potent) came to 0.221.
